Assay outcomes: PubChem BioAssay, several laboratories
Hits are enriched below; roughly 4.4% of the tested compounds scored in any of these assays.
tim23-1 inh: growth inhibitors of tim23-1 mutant yeast, primary screen, luminescence, uHTS | S. cerevisiae tim23-1 growth, BacTiter-Glo luminescence, 24 h | inhibition, % at 20 µM | 330,000 compounds, 1.3% hits | AID 463212, 2010;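 active = growth inhibition of the mutant yeast at or above 50%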;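 also: temperature-sensitive mutant grown at 25 °C; plate controls were DMSO-treated mutant yeast for no effect and medium wells lacking yeast for full effect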
SKKanGAS inh: S. pyogenes SKKanGAS growth inhibitors in kanamycin, primary screen, streptokinase expression inhibitor project, SKKanGAS strain, BacTiter-Glo luminescence. 6 h. inhibition, % at 7.5 µM. 300,000 compounds, 1.3% hits. AID 1662, 2009;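 active = mean replicate score, as percent of positive control median, at least 50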;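 also: strain carries kanamycin resistance gene driven by streptokinase promoter and grows in 40 µg/ml kanamycin; loss of luminescence reflects streptokinase promoter inhibition or plain growth inhibition; 0% = median of DMSO wells and 100% = positive control at its reference dose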
tim10-1 inh: growth inhibitors of tim10-1 mutant yeast, primary screen, luminescence, uHTS. S. cerevisiae tim10-1 ts strain growth, BacTiter-Glo, 24 h. AID 463190, 2010. 330,000 compounds, 2.2% hits. inhibition, % at 20 µM;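 active = inhibition of at least 40%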;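 also: mutant grown at 25 °C; 0% = DMSO wells with yeast and 100% = wells holding no yeast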
TIM10 inh: growth inhibitors of isogenic TIM10 control yeast, primary screen, counter-screen for tim10-1 yeast inhibitor project, luminescence, uHTS; 330,000 compounds, 1.4% hits; inhibition, % at 10 µM; S. cerevisiae TIM10 strain growth, BacTiter-Glo luminescence, 24 h;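 active = inhibition of 40% or more at the single tested concentration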;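 also: wild-type TIM10 isogenic control strain grown at permissive 25 °C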
PfHsp90 set2: growth inhibition of PfHsp90-expressing yeast, primary screen, antimalarial PfHsp90 inhibitor project, S. cerevisiae, BacTiter-Glo luminescence, single point, set 2; inhibition, % at 9.4 µM; 310,000 compounds, 0.32% hits; AID 504621, 2011; BacTiter-Glo ATP, 48 h; yeast lacking PDR1 and PDR3 efflux regulators;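 active = every replicate shows inhibition above about 80%, whatever the replicate mean, limit read from the data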;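 also: 0% = DMSO neutral controls and 100% = 20 µM radicicol positive controls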
tim10-1 conf: growth inhibitors of tim10-1 mutant yeast, confirmation, single concentration, luminescence, S. cerevisiae; inhibition, % at 20 µM; S. cerevisiae tim10-1 ts strain growth, BacTiter-Glo, 24 h; shares compounds with tim10-1 inh; 7,400 compounds, 56% hits;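 active = inhibition of yeast growth at or above a set limit in either of two repeat tests at 20 µM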;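 also: tim10-1 mutant grown at permissive 25 °C to find synthetic lethal compounds; 0% = DMSO yeast wells and 100% = medium wells without yeast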
Active calls of the source: *; / = no result given.

SMILES	tim23-1 inh	SKKanGAS inh	tim10-1 inh	TIM10 inh	PfHsp90 set2	tim10-1 conf
CC(=O)N1CCN(S(=O)(=O)c2cccc(C(=O)Nc3cc(C(F)(F)F)ccc3N3CCOCC3)c2)CC1	15	18	7	5	-6	/
CCn1c2ccc(F)cc2c2nnc(SCCN3CCCCC3)nc21	5	0	11	3	4	/
Cc1cc(C)cc(Nc2ncc3c(n2)CC(c2ccco2)CC3=O)c1 (centres undefined)	37	15	45*	34	15	33*
CCN(CC)C(=O)c1sc(NC(=O)c2cccs2)c(C#N)c1C	33	-9	44*	16	22	25
Cc1ccc(SCc2[nH]nc3c2C(c2ccc(C)o2)C(C#N)=C(N)O3)cc1 (centres undefined)	41	/	42*	23	0	38*
CC1(c2ccc(OC(F)F)cc2)NC(=O)N(/N=C/c2c(O)ccc3ccccc23)C1=O (centres undefined)	47	-2	42*	22	8	27
CC1(C)Cc2nc3sc4c(=O)n(Cc5ccccc5)cnc4c3cc2CS1	23	-12	26	20	2	/
COc1c(C(CC(C)C)OC(C)=O)ccc2c1C(=O)OCc1cc(C)cc(O)c1O2 (centres undefined)	33	3	37	21	-7	/
Cc1cc(NS(=O)(=O)c2ccccc2)c([N+](=O)[O-])cc1C	44	-4	41*	25	-2	25
Cc1ccc(S(=O)(=O)N(C)CC(=O)O/N=C(\N)c2cccc(Br)c2)cc1	26	0	50*	24	-18	52*
NNC(=O)c1cc(-c2cccs2)nc2ccccc12	34	2	22	15	15	/
CCC(CC)=NNc1cccc([N+](=O)[O-])c1	9	5	17	23	-10	/
CN(C(=O)c1cccc(NC(=O)Cc2ccc(NC(=O)C3CCCN(C(=O)C4CCCCC4)C3)cc2)c1)C1CCCCC1 (centres undefined)	/	/	/	/	-1	/
CC(Cl)C(=O)NC(=O)NC12CC3CC(CC(C3)C1)C2 (centres undefined)	45	6	42*	29	2	26
O=C(COC(=O)/C=C/c1cccc(Br)c1)NC1CCCC1	16	/	13	3	-1	/
COc1cc(C(=O)Nc2ccc(Nc3ccccc3)cc2)cc(OC)c1OC	42	4	43*	25	-6	42*
O=C(c1cc2ccccc2oc1=O)N(Cc1cccs1)Cc1cccs1	26	5	42*	15	35	14
Cc1ccc2sc(N(CCN(C)C)C(=O)c3ccc(S(=O)(=O)N4CC(C)OC(C)C4)cc3)nc2c1C (centres undefined)	26	1	40*	29	-30	24
Cc1ccc2oc(C(=O)N3CCN(Cc4ncccc4C)CC3)c(C)c2c1	40	13	41*	27	10	18
CC(=O)Nc1ccc(OS(=O)(=O)c2c(C)cc(C)cc2C)cc1	41	-16	46*	33	-21	31*
O=C(Nc1nc2ccccc2n1CCN1CCOCC1)c1cn(-c2ccccc2)nc1-c1ccccc1	40	85*	42*	39	-2	32*
O=C(/C=C/c1ccc2c(c1)OCO2)c1ccc(F)cc1	7	6	15	3	-6	/
CSC1=NC(C)(C)C=C(/C=C/c2c(Cl)cccc2Cl)N1	36	9	44*	36	-9	25
N#Cc1c(-c2ccccc2)cc(C2CC2)nc1N	19	-8	42*	10	-35	13
CC(=O)c1sc(NC(=O)c2ccc(F)c(S(=O)(=O)N3CCOCC3)c2)nc1C	1	/	6	2	-6	/
S=C(Nc1ccccc1)Nc1ccc(OCc2ccc(Cl)cc2Cl)cc1	3	-2	48*	21	15	19
C[C@H]1CN([C@@H](C)CO)C(=O)c2cccc(NC(=O)Nc3ccc(C(F)(F)F)cc3)c2O[C@@H]1CN(C)S(=O)(=O)c1ccc(Cl)cc1	30	/	27	-5	10	/
O=S(=O)(NCC1(N2CCOCC2)CCCCC1)c1ccc(Cl)cc1C(F)(F)F	29	2	28	21	7	/
CC(C)(C)c1ccc(S(=O)(=O)Nc2ccc(C(=O)N3CCCC3)cc2)cc1	6	2	-5	-4	-2	/
